Compounds without any hit were thinned out: in the full panel of roughly 83,000, 20% have a hit.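 Note: values are percent growth. 100 is the growth of untreated cells, values between 100 and 0 indicate rising inhibition; between -100 and 0 indicates cell death.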 Unmarked numbers belong to inactive results. The source made the active and inactive calls. How the source made its calls: active means growth percent below 10; inactive means the rest.

For this assay, the system named is UACC-62 melanoma. In words: NCI-60 one-dose screen, 48 h (100 = growth as untreated, 0 = no growth, -100 = all killed). To be noted: 10 µM unless noted.
As for `COc1ccc2nc(C)cc(Sc3nc4ccccc4s3)c2c1`, the growth was 47.3%.

As for `CCN(CC)CCCC(C)Nc1ccnc2ccc(Oc3ccccc3)cc12` (stereo not drawn), the growth was 31.7%.

Regarding `FC(F)(F)c1nn[nH]n1`, the growth is 107%.

For `CC(C)c1nc2ccccc2n1CC(=O)N/N=C/c1cccc(O)c1`, the growth is 86.3%.

In the case of `O=c1c2cc(Br)cc(Br)c2nc(-c2ccc(Cl)cc2)n1/N=C\c1ccccc1F`, the growth is 70.7%.

As to `C=CCN(CC#N)CC=C`, the growth was 102%.

Take `COC(=O)[C@@H](Cc1c[nH]c2ccccc12)NC(=O)/C=C/c1ccccc1`: the growth was 44.1%.

As to `CCOC(=O)C(CCCCC(NC(C)=O)(C(=O)OCC)C(=O)OCC)(NC(C)=O)C(=O)OCC`, the growth is 99.5%.

On to `COc1ccc(-c2cnnn2-c2nonc2-n2cccc2)cc1`, for which the growth is 24.1%.

Consider `CSC1=N/C(=C\c2cccc(OCc3ccc(Cl)cc3)c2)C(=O)N1`, for which the growth was 70.4%.

Regarding `COc1ccc([C@H]2c3[nH]c4ccccc4c3C[C@H]3C(=O)N(CCCCCCC(=O)NO)CC(=O)N23)cc1`, the growth is 9.81% (active).

Take `c1csc(-c2cnc3nonc3n2)c1`: the growth was 79.3%.

As to `CC1(C)CN(CCNc2nccc(-c3c(-c4cccc(O)c4)nc4sccn34)n2)S(=O)(=O)N1`, the growth is -8.38% (active).

For the compound `COc1cc(C2CC(c3ccc(Cl)cc3)=NN2C(C)=O)ccc1Oc1ccnc2cc(Cl)ccc12` (stereo not drawn), the growth was 60.5%.

Turning to `CN(C)CCCn1c(=O)c2cc([N+](=O)[O-])ccc2c2cnc3[nH]ccc3c21`, the growth was 74.6%.

On to `CN(C)N1C(=O)c2c(Cl)c(Cl)c(Cl)c(Cl)c2C1=O`, for which the growth is 104%.

`CCCCCCCCCCCCNC(=O)N[C@H](C(=O)N[C@H]1/C=C/OCCNC(=O)/C=C/[C@H](C(C)C)NC1=O)C(C)C`: the growth is 55.4%.

Take `COc1ccc2c(c1)sc1nc(-c3ccccc3)c(-c3cccc4ccccc34)n12`: the growth is 35.5%.

With `O=C(O)CSc1ccc(NCc2oc(CO)cc(=O)c2O)cc1`, the growth was 102%.

Consider `Oc1ccc(-c2nnc3c4[nH]ccc4ncn23)cc1`, for which the growth was 95.2%.

On to `COc1cccc(N2CCN(c3ncnc4cc[nH]c34)CC2)c1`, for which the growth was 58.8%.

For the compound `NC(N)=NC1CCCCC1`, the growth is 99.6%.

Turning to `COc1cc(CN(c2ccc(C)cc2)C2OC(=O)c3ccccc32)cc(OC)c1OC` (stereo not drawn), the growth is 45.9%.

Consider `CC(C)(C)OC[C@@H]1N=C(c2ccc(Br)cc2)Nc2nc3ccccn3c2C1=O`, for which the growth is 53.6%.

Consider `Cc1ccc(Nc2cc(Cl)c([N+](=O)[O-])cc2[N+](=O)[O-])cc1`, for which the growth was 48.7%.

As for `N/C(=C\C(=O)n1nc(-c2ccccc2)cc1N)c1ccccc1`, the growth is 36.9%.

For the compound `Nc1nc(N)c2cc(NCc3ccc(Cl)c(Cl)c3)ccc2n1`, the growth was -84% (active).

On to `Cn1c(-c2ccccc2)cc(=O)n1-c1ccccc1`, for which the growth was 103%.

Take `O=C(Nc1ccncc1)C(=O)c1cn(S(=O)(=O)c2cccc(Cl)c2F)c2ccccc12`: the growth is 57%.

As for `O=C(CSc1nnc(Cc2ccccc2Nc2c(Cl)cccc2Cl)n1-c1ccccc1)N1N=C(c2ccc3ccccc3c2)CC1c1ccc(Cl)cc1` (stereo not drawn), the growth is 87.6%.

Regarding `CSc1ccc(/C=C2\C=C(CC(=O)NCc3ccc(C(=O)c4ccccc4)cc3)c3cc(F)ccc32)cc1`, the growth was 3.75% (active).

For the compound `C=C1C(=O)O[C@H]2[C@H]1CC/C(COC(=O)NCc1ccc(Cn3c(=O)sn(CCCl)c3=O)cc1)=C\CC[C@@]1(C)O[C@@H]21`, the growth is 69.5%.

In the case of `O=C(O/C(=C/c1ccccc1)C(F)(F)F)c1ccccc1`, the growth is 100%.

With `COc1ccc(N=C2CSc3nnc(-c4cc(F)c(Cl)cc4Cl)n3N2)cc1`, the growth was 20.9%.

As for `CCCCCCCCN(CCCCCCCC)C(=O)CCl`, the growth was 82.9%.

For the compound `CC(C)(CCc1ccccn1)C(=O)CCCc1ccccn1`, the growth was 89.8%.

Consider `Cn1cnc([N+](=O)[O-])c1S(=O)(=O)Oc1ccccc1`, for which the growth was 99.4%.

Turning to `CCOC(=O)C1=C(C)NC(=S)NC1c1ccccc1` (stereo not drawn), the growth was 95.6%.

Values taken from PubChem BioAssay (NCI).
